Data from the supplement of paper PMC10981050.
Where a name gives a salt, the structure may show the parent alone.

tested on: OCI-AML2; assay: cell viability relative to vehicle control; higher = less cytotoxic; details: 10 µM; SRSF2 genotype: P95H/wt
Method in brief: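 After removal of identity-inconsistent compounds, the Selleck bioactive, kinase and epigenetic probe libraries were screened on CRISPR-edited mutant clones and isogenic wild-type clones of four leukaemia lines. Plates were 384-well, each well holding 2000 cells in 50 µL medium and receiving a single 10 µM acoustically dispensed dose. CellTiter-Glo luminescence was read 48 h later, after the supernatant was taken off. Genedata Screener was used to express viability as percent of the on-plate vehicle control.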

SMILES	cell viability [%]
O=c1cc(N2CCOCC2)oc2c(-c3ccccc3)cccc12	47.5
C[C@@H]1C(=O)O[C@H](C)[C@H]1C[C@@H](O)[C@](C)(O)[C@H]1CC[C@@]2(O)C3=CC(=O)[C@@H]4C[C@@H](O)[C@@H](O)C[C@]4(C)[C@H]3CC[C@]12C [Cyasterone]	105
CSCC[C@H](NC(=O)[C@H](CC(C)C)NC(=O)[C@H](Cc1c[nH]c2ccccc12)NC(=O)[C@H](CCC(N)=O)NC(=O)[C@@H](NC(=O)[C@H](Cc1ccccc1)NC(=O)[C@H](CC(=O)O)NC(=O)[C@H](CCC(N)=O)NC(=O)[C@H](C)NC(=O)[C@H](CCCNC(=N)N)NC(=O)[C@H](CCCNC(=N)N)NC(=O)[C@H](CO)NC(=O)[C@H](CC(=O)O)NC(=O)[C@H](CC(C)C)NC(=O)[C@H](Cc1ccc(O)cc1)NC(=O)[C@H](CCCCN)NC(=O)[C@H](CO)NC(=O)[C@H](Cc1ccc(O)cc1)NC(=O)[C@H](CC(=O)O)NC(=O)[C@H](CO)NC(=O)[C@@H](NC(=O)[C@H](Cc1ccccc1)NC(=O)[C@@H](NC(=O)CNC(=O)[C@H](CCC(N)=O)NC(=O)[C@H](CO)NC(=O)[C@@H](N)Cc1cnc[nH]1)[C@@H](C)O)[C@@H](C)O)C(C)C)C(=O)N[C@@H](CC(N)=O)C(=O)N[C@H](C(=O)O)[C@@H](C)O [Glucagon HCl]	103
CCc1ccc(Cc2ccc3c(c2)[C@]2(OC3)O[C@H](CO)[C@@H](O)[C@H](O)[C@H]2O)cc1 [Tofogliflozin(CSG 452)]	93.8
CCCCC(C)(O)C/C=C/[C@H]1[C@H](O)CC(=O)[C@@H]1CCCCCCC(=O)OC (mixture of isomers) [Misoprostol]	89.2
O=C(Nc1ccc(Br)cc1)c1ccc(Br)c(S(=O)(=O)NCc2ccccc2)c1	76.2
CC[C@H]1OC(=O)[C@H](C)[C@@H](O[C@H]2C[C@@](C)(OC)[C@@H](O)[C@H](C)O2)[C@H](C)[C@@H](O[C@@H]2O[C@H](C)C[C@H](N(C)C)[C@H]2O)[C@](C)(O)C[C@@H](C)/C(=N\OCOCCOC)[C@H](C)[C@@H](O)[C@]1(C)O [Roxithromycin (Roxl-150)]	93.6
C=C1CC[C@H](O)C/C1=C/C=C1\CCC[C@]2(C)[C@@H]([C@H](C)/C=C/[C@H](C)C(C)C)CC[C@@H]12 [Vitamin D2 (Ergocalciferol)]	100
O=C(c1ccc(C(=O)N2CCC(N3CCCC3)CC2)c(Nc2ccccc2)c1)N1CCC(N2CCCC2)CC1	93.8
OCc1ccc(-c2ccc(-c3ccc(CO)s3)o2)s1	9.11
CCNC(=O)c1noc(-c2cc(C(C)C)c(O)cc2O)c1-c1ccc(CN2CCOCC2)cc1 [Luminespib (AUY-922, NVP-AUY922)]	12.3
O=C(c1ccc(Cl)cc1)N(Cc1ccccc1)C1CCCCC1	72.5
COc1ccc2c3c1O[C@H]1C[C@@H](O)C=C[C@@]31CCN(C)C2 [Galanthamine]	109
CN1CCN(c2ccc3nc(-c4c(N)c5c(F)cccc5[nH]c4=O)[nH]c3c2)CC1 [Dovitinib (TKI-258, CHIR-258)]	3.02
COc1cc2nc(N3CCN(C(=O)C4CCCO4)CC3)nc(N)c2cc1OC (stereo unspecified) [Terazosin HCl Dihydrate]	94.8
CC[C@H](Nc1ncnc2[nH]cnc12)c1oc2ccccc2c(=O)c1-c1cccc(F)c1 [Tenalisib (RP6530)]	84.8
O=C(c1ccccc1)C(O)O [Phenylglyoxal hydrate]	81.6
O=c1c(O)c(-c2ccc(O)c(O)c2)oc2cc(O)cc(O)c12 [Quercetin (Sophoretin)]	93.8
CO[C@H]1/C=C/O[C@@]2(C)Oc3c(C)c(O)c4c(O)c(c5c(nc6cc(C)ccn65)c4c3C2=O)NC(=O)/C(C)=C\C=C\[C@H](C)[C@H](O)[C@@H](C)[C@@H](O)[C@@H](C)[C@H](OC(C)=O)[C@@H]1C [Rifaximin (Xifaxan)]	111
CC[C@@]1(O)C(=O)OCc2c1cc1n(c2=O)Cc2cc3c(CN(C)C)c(O)ccc3nc2-1 [Topotecan]	3.47
C=C(C)[C@@H]1CC[C@]2(C(=O)O[C@@H]3O[C@H](CO[C@@H]4O[C@H](CO)[C@@H](O[C@@H]5O[C@@H](C)[C@H](O)[C@@H](O)[C@H]5O)[C@H](O)[C@H]4O)[C@@H](O)[C@H](O)[C@H]3O)CC[C@]3(C)[C@H](CC[C@@H]4[C@@]5(C)CC[C@H](O[C@@H]6OC[C@H](O)[C@H](O)[C@H]6O[C@@H]6O[C@@H](C)[C@H](O)[C@@H](O)[C@H]6O)[C@@](C)(CO)[C@@H]5CC[C@]43C)[C@@H]12 [Anemoside B4]	93.2
